Source: the supplement of paper PMC8183993
Structures can show the parent of a compound that is named as a salt. ± gives the standard deviation of the averaged measurements. Whole data set: some 3,200 compounds, median “nuclei count (viability) relative to DMSO” near 99, cut for the lowest 2% near 16. Only a selection was taken, and the lowest values are over-represented in it overall.

test system: U2OS; assay: nuclei count (viability) relative to DMSO (% of DMSO); higher = more viable cells; conditions: 10 µM; 24 h
Procedure: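 Primary image-based screen in U2OS cells: compounds at 10 uM for 24 h, then a 1 h o-propargyl-puromycin (OPP) pulse, click labelling, and high-throughput microscopy. Mean cytoplasmic OPP intensity and nuclei count were normalised to DMSO wells within each plate (DMSO = 100) and averaged over triplicate plates.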

SMILES | nuclei count
O=C1/C(=C/c2ccccc2)C[C@@]2(O)[C@H]3Cc4ccc(O)c5c4[C@@]2(CCN3CC2CC2)[C@H]1O5 [BNTX maleate] | 3.38
O=C1CC[C@@]2(O)[C@H]3Cc4ccc(O)c5c4[C@@]2(CCN3CC2CC2)[C@H]1O5 [Naltrexone hydrochloride dihydrate] | 105
Oc1ccc2c3c1O[C@H]1c4[nH]c5c(c4C[C@@]4(O)[C@@H](C2)N(CC2CC2)CC[C@]314)C[C@@]1(O)[C@H]2Cc3ccc(O)c4c3[C@@]1(CCN2CC1CC1)[C@H]5O4 [nor-Binaltorphimine dihydrochloride] | 99.1
CC(=O)O[C@H]1CC[C@@]2(C)C(=CC[C@@H]3[C@@H]2CC[C@]2(C)C(=O)CC[C@@H]32)C1 [Dehydroisoandosterone 3-acetate] | 96.3
C[C@@H]1CC[C@@]2(OC1)O[C@H]1C[C@H]3[C@@H]4CC=C5C[C@@H](O[C@@H]6O[C@H](CO)[C@@H](O[C@@H]7O[C@@H](C)[C@H](O)[C@@H](O)[C@H]7O)[C@H](O)[C@H]6O[C@@H]6O[C@@H](C)[C@H](O)[C@@H](O)[C@H]6O)CC[C@]5(C)[C@H]4CC[C@]3(C)[C@H]1[C@@H]2C [Dioscin (Collettiside III)] | 9.01
CCN(CC)CCO[C@H]1CC[C@@]2(C)C(=CC[C@@H]3[C@@H]2CC[C@]2(C)C(=O)CC[C@@H]32)C1 | 97
CO[C@@H]1[C@H](OC(=O)NC(=O)CCl)CC[C@]2(CO2)[C@H]1[C@@]1(C)O[C@@H]1CC=C(C)C | 92.6
Cc1onc(O)c1C[C@H](N)C(=O)O | 102
CCC(=O)CCCCC[C@@H]1NC(=O)[C@H]2CCCCN2C(=O)[C@H]([C@@H](C)CC)NC(=O)[C@H](Cc2cn(OC)c3ccccc23)NC1=O [Apicidin] | 54.1 ± 37
CN(C(=O)Cc1ccccc1)C(CN1CCCC1)c1ccccc1 (stereo unspecified) [N-MPPP Hydrochloride] | 87.9
O=C1NC(=O)c2c1c1c3ccccc3n3c1c1c2c2ccccc2n1[C@H]1CC[C@@H]3O1 | 60.9
CN[C@@H]1C[C@H]2O[C@@](C)([C@@H]1OC)n1c3ccccc3c3c4c(c5c6ccccc6n2c5c31)C(=O)NC4 [Staurosporine] | 10.1
O=C1CN=C(c2cccc(Br)c2)c2oc3ccccc3c2N1 | 78.5
Clc1ccccc1C(c1ccccc1)(c1ccccc1)n1cccn1 | 102
CC(C)(c1ccc(OCC2CO2)cc1)c1ccc(OCC2CO2)cc1 (stereo unspecified) | 86.6 ± 6.1
CCN1C[C@]2(COC(=O)c3ccccc3N3C(=O)C[C@H](C)C3=O)CC[C@H](OC)[C@@]34[C@@H]5C[C@H]6[C@H](OC)[C@@H]5[C@](O)(C[C@@H]6OC)[C@](O)([C@@H](OC)[C@H]23)[C@@H]14 [Methyllycaconitine citrate] | 109
CC(=O)N1CC[N+](C)(C)CC1 [4-Acetyl-1,1-dimethylpiperazinium iodide] | 103
COc1cc([C@@H]2c3cc4c(cc3[C@H](O)[C@H]3COC(=O)[C@H]23)OCO4)cc(OC)c1OC [Podophyllotoxin] | 15.6

SMILES | nuclei count
CC(C(=O)OC1CC2CCC(C1)N2C)c1ccc(Br)cc1 (stereo unspecified) [PG-9 maleate] | 98.8
O=C1Nc2cc(Cl)c(Cl)cc2N2CCNCC12 (stereo unspecified) | 95.9
CC12NC(Cc3ccccc31)c1ccccc12 (single isomer, unassigned; (+)) [(+)-MK 801 maleate] | 94.2
O=C(CCCN1CCC2(CC1)C(=O)N(Cc1cccc(F)c1)CN2c1ccccc1)c1ccc(F)cc1 [3'-Fluorobenzylspiperone maleate] | 29.4
COc1ccc(C[C@H]2NC[C@H](O)[C@H]2OC(C)=O)cc1 [Anisomycin] | 12.5 ± 8.3
CC(C)n1cnc2c(C(=O)N[C@H]3CN4CCC3CC4)cc(Cl)cc21 | 96.2
CCCCC/C=C\C/C=C\C/C=C\C/C=C\CCCC(=O)Nc1ccc(O)cc1 | 97
COc1cc2c(cc1O)C(CCc1ccc(Cl)cc1)N(C)CC2 (stereo unspecified) | 104
CC1(C)CCCC(C)(C)N1[O] | 91.7
CC(C)(Cc1c[nH]c2ccc(Cl)cc12)NCCOc1ccccc1OCC1CC1 | 11.3
N#CC(C#N)=Cc1ccc(O)cc1 [Tyrphostin 8] | 102
COc1ccc(C(=O)c2c(C)n(CCN3CCOCC3)c3cc(I)ccc23)cc1 | 80
C[CH2][Hg][S]c1ccccc1C(=O)[O-].[Na+] [Thimerosal] | 5.97
CC(=O)C1=C(O)[C@@H]2[C@H]3c4c[nH]c5cccc(c45)C[C@H]3C(C)(C)N2C1=O [Cyclopiazonic acid] | 75.5
CC(=O)C1=C(O)[C@@H]2[C@H]3c4c[nH]c5cccc(c45)C[C@H]3C(C)(C)N2C1=O [Cyclopiazonic Acid] | 90.3
CC(C)(O)[C@H]1O[C@H]2CC[C@@]3(C)[C@@](O)(CC[C@H]4Cc5c([nH]c6ccccc56)[C@@]43C)C2=CC1=O [Paxilline] | 91.2 ± 11
CN1C(=O)[C@]23CC4=CC=C[C@H](O)[C@H]4N2C(=O)[C@@]1(CO)SS3 [Gliotoxin] | 36
Cc1ccc(C[N+](C)(C)C)o1 [5-Methylfurmethiodide] | 91.6
